The values that follow come from the supplement of paper PMC9262897, “Low-cost anti-mycobacterial drug discovery using engineered E. coli” (Nature Communications, 2022).

Where a name gives a salt, the structure may show the parent alone. ± gives the standard deviation of the averaged measurements.

One test concerns E. coli TESEC Mtb Alr. The test is described as follows: growth (OD600 after 10 h); higher = more growth (less inhibition). Particulars: arabinose 100 nM; compound 0.1 mM; raw OD600 reference: median of DMSO wells 0.413, cell-free background 0.052. Here is the method: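 TESEC Mtb Alr E. coli (ΔaraC ΔtolC ΔentC Δalr ΔdadX, arabinose-inducible Mtb Alr) or the Alr+ wild-type control strain, grown in defined M9-fructose medium without D-alanine in 96-well plates with Prestwick library compounds at 0.1 mM and 1% DMSO. Low Alr induction is 0.1 µM arabinose and high induction is 10 mM arabinose.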
For the compound `CC(=O)Nc1ccc(OCC(O)CNC(C)C)cc1` (stereo not given) [Practolol], the growth is 0.402 ± 0.014. The same measure, in the same setting: the same measure for `CN(C)CCOC(=O)COc1ccc(Cl)cc1` [Meclofenoxate hydrochloride]: 0.4 ± 0.013; for `NCCNCCNCCNCCN` [Tetraethylenepentamine pentahydrochloride]: 0.414 ± 0.0053; for `C#C[C@]1(O)CC[C@H]2[C@@H]3CCC4=CC(=O)CC[C@@H]4[C@H]3CC[C@@]21C` [Norethindrone]: 0.397 ± 0.0089. Still for that read-out and setting: for `Nc1c(Br)cc(Br)cc1CN[C@H]1CC[C@H](O)CC1` [Ambroxol hydrochloride] the value was 0.406 ± 0.0096; for `Clc1ccc(C(c2ccccc2Cl)C(Cl)Cl)cc1` (stereo not given) [Mitotane], 0.38 ± 0.011; for `Cc1nc2ccccn2c(=O)c1CCN1CCC(C(=O)c2ccc(F)cc2)CC1` [Pirenperone], 0.408 ± 0.011. `O=c1cc(-c2ccc(O)c(O)c2)oc2cc(O)cc(O)c12` [Luteolin] gave a growth of 0.152 ± 0.019. On the same count and under the same terms, the same measure for `CC[N+](C)(C)c1cccc(O)c1` [Edrophonium chloride]: 0.401 ± 0.015; for `CCn1cc(C(=O)O)c(=O)c2cc(F)c(N3CCNC(C)C3)c(F)c21` (stereo not given) [Lomefloxacin hydrochloride]: 0.0534 ± 0.0016.

The same test, now with this note: arabinose 10000000 nM; compound 0.1 mM; raw OD600 reference: median of DMSO wells […], cell-free background 0.052.
For the compound `CCCNC(C)(C)COC(=O)c1ccccc1` [Meprylcaine hydrochloride], the growth stood at 0.339 ± 0.0092.

In turn, `CN1CCC(=C2c3ccccc3CCc3cccnc32)CC1` [Azatadine maleate] returned a growth of 0.338 ± 0.018. `CNC(=C[N+](=O)[O-])NCCSCc1csc(CN(C)C)n1` [Nizatidine] came in with a growth of 0.342 ± 0.01. In the case of `Fc1ccc(C(c2ccc(F)cc2)N2CCN(C/C=C/c3ccccc3)CC2)cc1` [Flunarizine dihydrochloride], the growth turned out to be 0.128 ± 0.014. In the case of `CC(C(=O)O)c1cccc(C(=O)c2ccccc2)c1` (stereo not given) [Ketoprofen], the growth was found to be 0.36 ± 0.005. The same measure, in the same setting: for `C1N2CN3CN1CN(C2)C3` [Methenamine] the value was 0.376 ± 0.0071; for `Cc1c(N(C)CS(=O)(=O)O)c(=O)n(-c2ccccc2)n1C` [Dipyrone], 0.335 ± 0.011; for `Cc1onc(-c2ccccc2)c1-c1ccc(S(N)(=O)=O)cc1` [Valdecoxib], 0.198 ± 0.016. Compound `O=C(C1CCCCC1)N1CC(=O)N2CCc3ccccc3C2C1` (stereo not given) [Praziquantel] displayed a growth of 0.37 ± 0.025. Still for that read-out and setting: for `Clc1ccc(Cn2c(CN3CCCC3)nc3ccccc32)cc1` [Clemizole hydrochloride] the value was 0.185 ± 0.055; for `O=C(O)c1ccccc1OP(=O)(O)O` [Fosfosal], 0.366 ± 0.0071.

In the case of `COc1ccc(C2CNC(=O)C2)cc1OC1CCCC1` (stereo not given) [Rolipram], the growth amounted to 0.311 ± 0.019. `CCC1=C(C)CN(C(=O)NCCc2ccc(S(=O)(=O)NC(=O)N[C@H]3CC[C@H](C)CC3)cc2)C1=O` [Glimepiride] gave a growth of 0.193 ± 0.014.

`CC(=O)Nc1c(I)c(C(=O)N[C@H]2C(O)O[C@H](CO)[C@@H](O)[C@@H]2O)c(I)c(N(C)C(C)=O)c1I` (stereo not given in full) [Metrizamide] yielded a growth of 0.334 ± 0.011. Still for that read-out and setting: for `CN(C(=O)C(Cl)Cl)c1ccc(OC(=O)c2ccco2)cc1` [Diloxanide furoate] the value was 0.374 ± 0.025; for `Cc1c(Cl)cccc1Nc1ccccc1C(=O)O` [Tolfenamic acid], 0.0536 ± 0.0002; for `COc1ccc(C(=O)CC(=O)c2ccc(C(C)(C)C)cc2)cc1` [Avobenzone], 0.267 ± 0.0055. Still for that read-out and setting: the same measure for `NCc1ccccc1CC(=O)N[C@@H]1C(=O)N2C(C(=O)O)=C(CSc3nnnn3CC(=O)O)CS[C@H]12` [Ceforanide]: 0.303 ± 0.024. The compound `CN(C)CCCN1c2ccccc2CCc2ccccc21` [Imipramine hydrochloride] came in with a growth of 0.21 ± 0.11. For the compound `COc1ccc(-c2cc(=O)c3c(O)cc(O[C@@H]4O[C@H](CO[C@@H]5O[C@@H](C)[C@H](O)[C@@H](O)[C@H]5O)[C@@H](O)[C@H](O)[C@H]4O)cc3o2)cc1O` [Diosmin], the growth was 0.426 ± 0.065. Compound `COC(=O)N/N=C/c1c[n+]([O-])c2ccccc2[n+]1[O-]` [Carbadox] showed a growth of 0.082 ± 0.0067. With `N=C(N)NC(=O)c1nc(Cl)c(N)nc1N` [Amiloride hydrochloride dihydrate], the growth was 0.392 ± 0.015.

`Nc1nc(Cl)nc2c1ncn2[C@H]1C[C@H](O)[C@@H](CO)O1` [Cladribine] gave a growth of 0.219 ± 0.031.

With `CO[C@@]1(NC(=O)C2SC(=C(C(N)=O)C(=O)O)S2)C(=O)N2C(C(=O)O)=C(CSc3nnnn3C)CS[C@@H]21` (stereo not given in full) [Cefotetan], the growth stood at 0.0531 ± 0.0051.

In turn, `CC(=O)O[C@H]1C[C@@]2(C)[C@@H](C[C@@H](O)[C@H]3[C@@]4(C)CC[C@@H](O)[C@@H](C)[C@@H]4CC[C@@]32C)/C1=C(\CCC=C(C)C)C(=O)O` [Fusidic acid sodium salt] returned a growth of 0.0515 ± 0.00085. Consider `COc1ccc(CN(CCN(C)C)c2ccccn2)cc1` [Pyrilamine maleate], for which the growth was determined as 0.321 ± 0.015. In the case of `C#C[C@]1(O)CC[C@H]2[C@@H]3CCC4=Cc5oncc5C[C@]4(C)[C@H]3CC[C@@]21C` [Danazol], the growth is 0.309 ± 0.026. The compound `CCN(CC)C(C)CN1c2ccccc2Sc2ccccc21` (stereo not given) [Ethopropazine hydrochloride] displayed a growth of 0.333 ± 0.014. Regarding `CCCNC(C)C(=O)Nc1c(C)csc1C(=O)OC` (stereo not given) [Articaine hydrochloride], the growth came to 0.316 ± 0.021. For `Cc1ccc(Cl)c(Nc2ccccc2C(=O)O)c1Cl` [Meclofenamic acid sodium salt monohydrate], the growth was determined as 0.0591 ± 0.0032. `CC(=O)Nc1ccc(OCC(O)CNC(C)C)cc1` (stereo not given) [Practolol] gave a growth of 0.361 ± 0.0065. `CN(C)CCOC(=O)COc1ccc(Cl)cc1` [Meclofenoxate hydrochloride] yielded a growth of 0.313 ± 0.014. As for `NCCNCCNCCNCCN` [Tetraethylenepentamine pentahydrochloride], the growth turned out to be 0.303 ± 0.01. `C#C[C@]1(O)CC[C@H]2[C@@H]3CCC4=CC(=O)CC[C@@H]4[C@H]3CC[C@@]21C` [Norethindrone] gave a growth of 0.233 ± 0.014. In turn, `Nc1c(Br)cc(Br)cc1CN[C@H]1CC[C@H](O)CC1` [Ambroxol hydrochloride] returned a growth of 0.312 ± 0.015.

`Clc1ccc(C(c2ccccc2Cl)C(Cl)Cl)cc1` (stereo not given) [Mitotane] registered a growth of 0.0729 ± 0.0022. In turn, `Cc1nc2ccccn2c(=O)c1CCN1CCC(C(=O)c2ccc(F)cc2)CC1` [Pirenperone] returned a growth of 0.312 ± 0.023. For the compound `O=c1cc(-c2ccc(O)c(O)c2)oc2cc(O)cc(O)c12` [Luteolin], the growth was 0.0574 ± 0.0016.

In the case of `CC[N+](C)(C)c1cccc(O)c1` [Edrophonium chloride], the growth came out at 0.346 ± 0.029. On the same count and under the same terms, the same measure for `CCn1cc(C(=O)O)c(=O)c2cc(F)c(N3CCNC(C)C3)c(F)c21` (stereo not given) [Lomefloxacin hydrochloride]: 0.0512 ± 0.0011.
